Results reported in PubChem BioAssay.
Active and inactive are the calls of the source.

Experiments:
[1] = compounds binding Alexa647 anti-His antibody – biochemical, small-molecule microarray, 635 nm fluorescence, artefact control for SMM control protein annotation, primary screen (AID 1128); details: higher = more signal;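 note: score merges feature fluorescence with signal-to-noise for each printed compound spot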
[2] = test system: Human papillomavirus type 1a E7 protein (residues 1-88); experiment: HPV1a E7 small-molecule binders, primary screen, biochemical, small-molecule microarray, residues 1-88, 635 nm (AID 1129); details: small-molecule microarray binding, fluorescence 635 nm; higher = more signal
[3] = target: Focal adhesion kinase 1 (Homo sapiens) (UniProt Q05397); experiment: PTK2 protein binding on printed compound slides – biochemical, small-molecule microarray, 635/667 nm fluorescence, BSA, DTT, primary screen (AID 1130); details: 635 nm fluorescence, higher = more signal;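 note: composite of spot emission at 667 nm and signal to noise over triplicate slides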
[4] = test system: Fibrinogen (Alexa647-labelled); experiment: Alexa647-fibrinogen binding to printed small molecules – biochemical, small-molecule microarray, 635/667 nm fluorescence, artefact control for SMM control-protein annotation, profiling panel (AID 1131); details: fibrinogen-A647 binding fluorescence, higher = more signal;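 note: z-score merges 667 nm fluorescence with per-spot signal-to-noise over triplicate slides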
[5] = target: Follistatin (Homo sapiens) (UniProt P19883); experiment: FST protein binding to printed compounds – biochemical, small-molecule microarray, 635/667 nm fluorescence, primary screen (AID 1132); details: 635 nm fluorescence, higher = more signal
[6] = target: Fibroblast growth factor 2 (Homo sapiens) (UniProt P09038); experiment: basic fibroblast growth factor binding to printed compounds – biochemical, small-molecule microarray, 635/667 nm fluorescence, primary screen (AID 1133); details: FGF2, fluorescence 635/667, higher = more signal
[7] = JC-1 mitochondrial potential readout, lung cancer cells – cell-based, A549, JC-1 fluorescence, basal, 24 h, 100 nL, profiling panel (AID 1138); details: higher = more signal;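 note: A549 lung adenocarcinoma cells under basal conditions with no added stimulus; test concentration not given here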
Lefty1 = Lefty1 protein binding to printed compounds – biochemical, small-molecule microarray, 635/667 nm fluorescence, primary screen (AID 1139); details: fluorescence 635/667, higher = more signal
[8] = test system: wheat germ agglutinin (Triticum aestivum), Alexa647-labelled; experiment: Alexa647-WGA lectin binding to printed small molecules – biochemical, small-molecule microarray, 635/667 nm fluorescence, artefact control for SMM control-protein annotation, profiling panel (AID 1140); details: WGA-A647 binding, 635 nm fluorescence, higher = more signal;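 note: score merges 667 nm feature emission with signal to noise over triplicate slides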
[9] = target: Luciferin 4-monooxygenase (Photinus pyralis) (UniProt P08659); experiment: inhibition of purified Photinus pyralis luciferase – biochemical, luminescence, purified enzyme, 2006 set, primary screen (AID 1141); details: purified firefly luciferase, SteadyGlo luminescence, 30 min; higher = more signal, called active from +8 up or from −8 down;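 note: cell-free assay with purified firefly luciferase at 100 ng per well in PBS; test concentration not given here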
Sequence of Luciferin 4-monooxygenase (Photinus pyralis) (P08659 whole entry, looked up): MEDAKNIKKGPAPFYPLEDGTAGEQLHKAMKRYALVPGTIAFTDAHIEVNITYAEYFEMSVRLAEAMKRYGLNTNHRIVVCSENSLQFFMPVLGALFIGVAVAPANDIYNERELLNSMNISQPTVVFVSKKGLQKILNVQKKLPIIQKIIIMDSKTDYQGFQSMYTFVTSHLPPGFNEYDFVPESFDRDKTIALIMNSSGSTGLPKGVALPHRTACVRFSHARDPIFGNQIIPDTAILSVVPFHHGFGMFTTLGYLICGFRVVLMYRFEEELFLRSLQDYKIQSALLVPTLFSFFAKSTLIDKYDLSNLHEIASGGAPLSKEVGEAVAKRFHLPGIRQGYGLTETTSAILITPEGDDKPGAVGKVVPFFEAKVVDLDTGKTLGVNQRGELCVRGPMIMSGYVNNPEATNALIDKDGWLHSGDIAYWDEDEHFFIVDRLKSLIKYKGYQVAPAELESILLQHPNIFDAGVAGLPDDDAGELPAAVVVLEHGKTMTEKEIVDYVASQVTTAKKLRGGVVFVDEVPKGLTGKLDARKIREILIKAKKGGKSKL

Sequence of Follistatin (Homo sapiens) (P19883 whole entry, looked up): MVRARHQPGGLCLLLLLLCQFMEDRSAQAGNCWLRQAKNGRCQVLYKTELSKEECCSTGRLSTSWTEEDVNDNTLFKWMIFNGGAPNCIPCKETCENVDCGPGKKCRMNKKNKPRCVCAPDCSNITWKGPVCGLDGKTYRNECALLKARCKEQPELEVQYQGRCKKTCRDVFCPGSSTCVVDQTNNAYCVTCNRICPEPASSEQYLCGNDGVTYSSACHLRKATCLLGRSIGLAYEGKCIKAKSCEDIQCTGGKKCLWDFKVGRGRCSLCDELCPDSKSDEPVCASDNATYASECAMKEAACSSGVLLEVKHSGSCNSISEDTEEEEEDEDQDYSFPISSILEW
Sequence of Focal adhesion kinase 1 (Homo sapiens) (Q05397 whole entry, looked up): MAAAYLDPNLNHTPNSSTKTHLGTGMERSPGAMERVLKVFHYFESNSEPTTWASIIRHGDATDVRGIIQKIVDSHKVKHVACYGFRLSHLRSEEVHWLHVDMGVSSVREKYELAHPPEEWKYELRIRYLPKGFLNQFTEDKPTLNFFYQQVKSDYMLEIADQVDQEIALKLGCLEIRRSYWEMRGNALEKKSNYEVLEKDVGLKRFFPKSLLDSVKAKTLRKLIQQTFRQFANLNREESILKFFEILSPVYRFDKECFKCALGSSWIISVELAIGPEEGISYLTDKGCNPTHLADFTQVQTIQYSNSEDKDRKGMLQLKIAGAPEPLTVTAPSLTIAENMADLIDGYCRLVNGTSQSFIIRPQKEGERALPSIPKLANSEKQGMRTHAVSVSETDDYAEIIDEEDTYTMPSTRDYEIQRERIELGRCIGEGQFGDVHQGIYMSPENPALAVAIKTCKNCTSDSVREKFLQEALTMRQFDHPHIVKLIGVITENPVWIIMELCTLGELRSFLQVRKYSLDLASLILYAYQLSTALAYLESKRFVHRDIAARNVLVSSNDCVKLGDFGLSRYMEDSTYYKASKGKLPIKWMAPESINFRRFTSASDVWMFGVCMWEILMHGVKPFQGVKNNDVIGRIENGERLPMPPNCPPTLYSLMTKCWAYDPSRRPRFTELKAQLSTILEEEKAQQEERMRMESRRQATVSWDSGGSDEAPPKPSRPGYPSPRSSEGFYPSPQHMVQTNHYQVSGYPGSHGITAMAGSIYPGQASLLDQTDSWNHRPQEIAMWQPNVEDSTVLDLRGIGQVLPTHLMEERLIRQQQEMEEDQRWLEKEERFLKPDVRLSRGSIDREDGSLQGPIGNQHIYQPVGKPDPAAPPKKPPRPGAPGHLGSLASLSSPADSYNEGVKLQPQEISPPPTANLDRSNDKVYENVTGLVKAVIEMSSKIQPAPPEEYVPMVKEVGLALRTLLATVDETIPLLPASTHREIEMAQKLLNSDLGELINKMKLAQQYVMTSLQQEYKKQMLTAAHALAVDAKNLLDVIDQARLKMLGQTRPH
Sequence of Fibroblast growth factor 2 (Homo sapiens) (P09038 whole entry, looked up): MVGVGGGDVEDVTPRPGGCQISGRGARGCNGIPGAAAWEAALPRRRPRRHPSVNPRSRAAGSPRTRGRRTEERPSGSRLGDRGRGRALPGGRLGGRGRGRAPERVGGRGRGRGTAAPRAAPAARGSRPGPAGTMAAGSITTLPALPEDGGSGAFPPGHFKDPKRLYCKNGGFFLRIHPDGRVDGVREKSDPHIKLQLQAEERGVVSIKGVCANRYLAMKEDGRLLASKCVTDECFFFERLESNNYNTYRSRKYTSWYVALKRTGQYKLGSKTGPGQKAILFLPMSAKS

Compound | composite z-score [1] | composite z-score [2] | composite z-score [3] | composite z-score [4] | composite z-score [5] | composite z-score [6] | z-score [7] | composite z-score (Lefty1) | composite z-score [8] | z-score [9]
CO[C@H]1COC(=O)[C@H](Cc2ccccc2)NC(=O)CC=C[C@@H](C)[C@H](OC)COC(=O)CC=C[C@@H]1C | 0.809 | 0.779 | -0.237 | 0.256 | 0.424 | 0.144 | 1.64 | 0.492 | -0.12 | -1.27 (inactive)
COCCCNC(=O)[C@@]1(c2ccc([N+](=O)[O-])cc2)CC(=O)N(C2CCCCC2)[C@@H]1c1ccc(CO)cc1 | 1.13 | 0.542 | 0.643 | -0.523 | -0.0809 | 0.269 | 0.612 | -1.4 | -0.273 | -0.501 (inactive)
O=C(CS)NCCCCCNC(=O)[C@H]1C[C@H]2C(=O)N[C@@H](Cc3ccccc3)C(=O)N2[C@H]1c1ccc(O)cc1 | 1.58 | 1.06 | 0.485 | 0.948 | 1.43 | 1.14 | -0.586 | 0.854 | 1.21 | -2.91 (inactive)
COC(=O)Cn1c(C(=O)N2CCCC2)cc2c1C[C@H]1CN(C(=O)c3ccccc3)[C@@](Cc3ccccc3)(C(=O)OC)[C@@H]21 | 1.64 | 0.684 | 0.714 | 1.01 | 0.0488 | -0.684 | 0.367 | 0.142 | 1.43 | 0.659 (inactive)
O=C1O[C@@H](c2ccccc2)[C@@H](c2ccccc2)N2[C@@H](c3ccccc3OCCO)[C@]3(C(=O)Nc4ccc(C#CC5=CCCCC5)cc43)[C@@H](C(=O)O)[C@H]12 | 1.91 | 1.19 | 0.705 | 0.934 | 1.14 | 0.301 | -2.32 | 0.699 | 1.17 | -5.86 (inactive)
C=C(/C(=C/C[C@@H](OC(=O)c1ccncc1)c1ccc(CO)o1)c1cnc2ccccc2c1)C(C)C | 1.73 | 0.969 | 0.462 | 0.954 | 1.32 | 1.07 | 0.313 | 0.949 | 1.4 | -4.43 (inactive)
COC(=O)C[C@H]1O[C@]2(C(=O)N(Cc3ccccc3)c3ccc(I)cc32)[C@@H](C)[C@@H]1[Si](C)(C)c1ccc(OC)cc1 | -0.421 | -0.807 | -0.172 | -0.774 | -0.274 | -0.222 | 0.0578 | -0.603 | 0.322 | 0.417 (inactive)
CC1CC/C=C\[C@H]2OC34C=CCN(Cn5nnc6ccccc65)C(=O)[C@H]3N(C(C)CO)C(=O)[C@@H]4C2C(=O)O1 (stereo not given in full) | 0.52 | -1.01 | -0.305 | -0.559 | -0.491 | -1.01 | 0.417 | -0.328 | -0.462 | -0.223 (inactive)
O=C1O[C@H](c2ccccc2)[C@H](c2ccccc2)N2[C@H]1[C@@H](C(=O)NC[C@H](O)c1ccccc1)[C@]1(C(=O)Nc3ccc(C#CC4=CCCCC4)cc31)[C@H]2c1ccc(OCCO)cc1 | 0.879 | 1.19 | 0.73 | 0.874 | 1.2 | 0.527 | -1.76 | 1.26 | 0.944 | -1.4 (inactive)
CO[C@H]1COC(=O)CC=C[C@H](C)COC(=O)[C@@H](OCc2ccccc2)C=C[C@@H]1C | 0.507 | -0.67 | -0.3 | -0.418 | 1.56 | 1.83 | 0.33 | 1.69 | -0.726 | -0.275 (inactive)
CC(=O)NCCCC[C@@H]1NC(=O)[C@H]2C[C@@H](C(=O)NCCCCCCN(C)C)[C@@H](c3cccc(OCCO)c3)N2C1=O | 2.66 | 1.2 | 1.15 | 0.478 | 1.37 | 1.33 | -0.153 | 1.57 | 0.797 | -0.805 (inactive)
C=CCOC(=O)[C@@H]1[C@H]2C(=O)O[C@H](c3ccccc3)[C@H](c3ccccc3)N2[C@H](c2ccc(OCCOC(=O)[C@H]3C[C@H]4C(=O)N5CCC[C@H]5C(=O)N4[C@H]3c3ccc(O)cc3)cc2)[C@@]12C(=O)Nc1ccccc12 | 0.912 | 1.2 | 0.782 | 0.81 | 1.37 | 1.58 | -1.47 | 0.872 | 0.93 | -0.803 (inactive)
COc1ccc(-c2ccccc2[C@@H]2N[C@H](C(=O)O)CC[C@H]2C)cc1 | 0.351 | 0.449 | 0.671 | 0.0159 | 0.107 | 0.364 | -0.568 | 0.404 | -0.361 | -0.739 (inactive)
CC(=O)Nc1ccc([C@H]2[C@H](C)CC[C@H]3C(=O)N4[C@@H](CC[C@@H](C)[C@@H]4c4ccc(NC(C)=O)cc4)C(=O)N32)cc1 | 2.46 | 1.16 | 0.558 | 0.798 | 1.19 | 1.25 | 0.673 | 1.54 | 0.994 | -0.765 (inactive)
C[C@@H]1CC[C@H]2C(=O)N3[C@@H](CC[C@@H](C)[C@@H]3c3cccc(N4CCOCC4)c3)C(=O)N2[C@H]1c1cccc(N2CCOCC2)c1 | 0.181 | 0.978 | 0.0379 | 0.815 | 1.16 | 1.16 | 1.05 | 1.47 | 0.964 | -1.23 (inactive)
C=CC[C@]1(C(=O)N2CCCCC2)N=C(c2ccc(OCCCO)cc2)O[C@H]1c1ccccc1N=[N+]=[N-] | 2.94 | 1.26 | 0.426 | 1.01 | 1.4 | 1.55 | -0.591 | 1.48 | 1.37 | -10 (active)
CCCN1C(=O)[C@@]2(CCS(=O)(=O)c3ccccc3)N=C(c3ccc(OCCCO)cc3)O[C@H]2c2ccccc21 | 2.79 | 1.23 | 0.494 | 0.762 | 1.4 | 0.961 | 0.782 | 0.78 | 0.46 | -0.869 (inactive)
Cc1cc(C)c(C(O)C2C=CC3C(=O)N(C)C(=O)C3N2N2CCCCC2)c(C)c1 (stereo not given) | 2.16 | 1.18 | -0.193 | 0.985 | 1.28 | 0.994 | 0.85 | -0.0675 | 0.799 | 0.915 (inactive)
[N-]=[N+]=NCc1ccccc1C[C@]1(C(N)=O)N=C(c2ccc(OCCCO)cc2)O[C@H]1c1ccccc1CN=[N+]=[N-] | 3.15 | 0.974 | 1.21 | 0.98 | 1.01 | 0.19 | 1.3 | -0.621 | 1.32 | -3.84 (inactive)
O=C(CS)NCCCCCCNC(=O)[C@@H]1C[C@@H]2C(=O)N[C@@H](Cc3ccccc3)C(=O)N2[C@@H]1c1ccc(O)cc1 | 2.75 | 1.24 | 0.874 | 0.255 | 1.38 | 1.73 | -1.39 | 1.48 | 0.072 | -0.663 (inactive)
C=CCC(OC(C)=O)[C@@H]1[C@@H](N(Cc2cc3ccccc3o2)C(=O)c2ccc(C)cc2)c2cc(OCCCO)ccc2N1C(=O)c1ccc2ccccc2n1 (stereo not given in full) | -0.88 | -0.593 | 0.178 | -0.589 | 0.573 | -0.0362 | 1.57 | -0.114 | -0.475 | -1.33 (inactive)
C=CCC1=C[C@H]2[C@H]([C@@H]3C=C[C@]2(CC=C)C(=O)[C@]32CO2)[C@@]2(CO2)C1=O | -0.131 | -1.2 | -0.263 | -0.571 | 1.45 | 1.45 | 1.84 | 1.58 | -0.0818 | -1.01 (inactive)
COCCCNC(=O)[C@@H]1c2ccccc2C(=O)N(CC23CC4CC(CC(C4)C2)C3)[C@H]1c1ccc(CO)cc1 | -0.348 | 0.816 | 0.412 | -0.434 | 1.39 | 0.875 | -0.648 | 0.19 | 0.728 | 0.438 (inactive)
COCCOC(=O)N1C(=O)[C@@]2(c3cc(C#CCCO)ccc31)[C@H](c1ccc(OCCO)cc1)N1[C@H](c3ccccc3)[C@H](c3ccccc3)OC(=O)[C@H]1[C@@H]2C(=O)NC[C@H](O)c1ccccc1 | 1.23 | 1.21 | 0.76 | 0.883 | 1.39 | 1.36 | -1.15 | 1.24 | 0.728 | -0.216 (inactive)
C=CCC(OC(C)=O)[C@@H]1[C@@H](N(Cc2cc3ccccc3o2)C(=O)Cc2ccc(F)cc2)c2cc(OCCCO)ccc2N1C(=O)c1ccc(-c2ccccc2)cc1 (stereo not given in full) | -1.6 | -0.844 | -0.341 | -1.2 | 0.0166 | -0.287 | 2.35 | -0.234 | -0.681 | -1.06 (inactive)
CC(C)N1CC=CC23O[C@@H]4/C=C\CCCOC(=O)C4[C@H]2C(=O)N(CCO)[C@@H]3C1=O (stereo not given in full) | -0.548 | -0.328 | 0.339 | -0.508 | -0.544 | -0.635 | 1.77 | 0.225 | -0.505 | -1.68 (inactive)
C=CCNC(=O)[C@H]1[C@@H]2C(=O)O[C@@H](c3ccccc3)[C@@H](c3ccccc3)N2[C@@H](c2ccccc2OCCO)[C@]12C(=O)N(C(=O)OCCOC)c1ccc(C#CCNC(N)=O)cc12 | 1.26 | 1.17 | 0.409 | 0.742 | 0.776 | 0.104 | 0.423 | 0.629 | 1.11 | -0.963 (inactive)
COc1cccc([C@H]2N[C@H](C(=O)O)CC[C@@H]2C)c1 | 0.184 | 0.335 | 0.163 | 0.363 | 0.0807 | -0.0305 | -0.14 | 0.223 | -0.208 | -0.128 (inactive)
Cc1ccc(S[C@]2(C(=O)O)CC(=O)N(Cc3cc(C(F)(F)F)cc(C(F)(F)F)c3)[C@@H]2c2ccc(CO)cc2I)cc1 | -0.339 | -0.664 | 0.0035 | -1.56 | -0.251 | -0.325 | -0.603 | -0.89 | -1.09 | -1.3 (inactive)
